FUS suppressor = suppressors of FUS proteinopathy in yeast. S. cerevisiae FUS-expressing, growth rescue, OD600, 24 h. Potency, µM (top dose mostly 76.6 µM), usual class: activators. hit rate 0.24% among 390,000;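 note: plate controls were DMSO vehicle for no effect and reference control for full effect; nearly all actives have a fitted effect of over 55% in size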
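Yeast FUS proteinopathy model; galactose-induced FUS (2%), starting OD 0.005. Cpds in dilution series, 24hr, 30C, 99% humidity. Abs 600 nm growth. Pos ctrl CP55940 (top 92uM final); neg ctrl DMSO.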
PTAP TSG101 blk = blocks PTAP/TSG101 interaction to inhibit HIV-1 budding. Fluorescence polarization, FITC-PTAP peptide / Tsg101 binding. 340,000 tested, under 10 active. AID 493005. Q99816. Potency, µM (highest dose often 115 µM), without a hit: top-dose activity change, negative = inhibition, usual class: inhibitors; active = well fitted inhibition curve with a large enough effect in the main read-out, with a control signal flat, not every such curve was filed as active; inconclusive = small, poorly fitted or top-dose-only effect, or effect the other way, or a change in a side signal; inactive = no such curve, though single readings can be large or run the other way; note: % of control where 0% means no effect
Target sequence (Q99816 whole entry, looked up): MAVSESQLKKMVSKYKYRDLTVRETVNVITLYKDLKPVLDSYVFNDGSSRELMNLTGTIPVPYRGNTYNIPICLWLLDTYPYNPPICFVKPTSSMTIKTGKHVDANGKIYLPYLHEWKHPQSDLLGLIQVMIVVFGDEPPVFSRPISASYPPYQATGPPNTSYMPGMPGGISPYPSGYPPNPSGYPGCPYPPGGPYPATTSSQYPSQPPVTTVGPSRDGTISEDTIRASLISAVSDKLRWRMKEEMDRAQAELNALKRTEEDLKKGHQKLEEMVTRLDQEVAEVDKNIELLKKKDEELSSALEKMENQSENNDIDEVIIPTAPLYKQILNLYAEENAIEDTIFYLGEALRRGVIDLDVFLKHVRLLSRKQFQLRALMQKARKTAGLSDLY
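Steps: Tsg101 binding domain dispensed (10 uM final), compounds pinned in DMSO, FITC-labeled PTAP-motif peptide added (50 nM final); after 20 min binding at room temperature, polarization measured.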
Abeta yeast res = A-beta toxicity reversal in yeast; yeast expressing A-beta42, growth rescue, OD600, 48 h; response scale: 0% DMSO, 100% iron-clioquinol control; Potency, µM (titrated, usually from 46.1 µM), hits mostly activators; hit rate 0.063% among 410,000; AID 1347071; note: nearly all actives have a fitted effect of over 55% in size
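Yeast growth medium received pinned compounds, then yeast cells expressing toxic A-beta were added; plates incubated at 30 C for 48 hr. Growth read as absorbance at 600 nm, normalized to DMSO and equimolar FeCl3 plus clioquinol controls.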
TDP43 rescue = inhibitors of TDP-43 toxicity in yeast; TDP-43 expressing yeast growth rescue, BacTiter-Glo, 24 h; Potency, µM (titrated, usually from 46.1 µM), for the others: top-dose growth rescue (activation), hits mostly activators; hit rate 1.8% among 410,000; AID 652104; note: % of control where 0% means no effect; nearly all actives have a fitted effect of over 50% in size
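Luminescence from BacTiter-Glo reports growth of TDP-43-expressing yeast after 24 hr at 30 deg C with compound. Cells were raffinose-pregrown to mid-log, then seeded in galactose medium at OD600=0.02.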
aSyn yeast inh = inhibitors of alpha-synuclein toxicity in yeast | Yeast expressing alpha-synuclein, growth rescue, BacTiter-Glo, 24 h | Potency, µM (highest dose often 46.1 µM), without a hit: at the highest dose growth rescue (activation), most hits filed as activators | hit rate 0.14% among 370,000; note: % of control where 0% means no effect; nearly all actives have a fitted effect of over 65% in size
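Readout is rescue of growth in alpha-synuclein-expressing yeast, so inhibitors of toxicity appear as activators. Growth after 24 hr at 30 deg C in galactose medium is quantified by luminescence.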
* = called active by the depositor; i = inactive; ? = inconclusive; . = no result shown; ! = a repeat was not active. A selection: hits, their analogues and other compounds. The true share with any hit is near 2.1%. Unless noted, calls come from the whole dose curve; as a rule, active = well fitted curve in the direction sought with a large enough effect; inconclusive = small, poorly fitted or top-dose-only effect, or another doubt; inactive = no such curve, though single readings can be large; an effect the other way counts as inactive or inconclusive. Potency is the fitted concentration of half-maximal effect.

SMILES	FUS suppressor	PTAP TSG101 blk	Abeta yeast res	TDP43 rescue	aSyn yeast inh
Cc1c2cnn(CC(=O)N3CCOCC3)c(=O)c2c(C)n1Cc1ccccc1F	i	-1%	i	-8%	?
Cc1ccc2c(c1)nnn2C1CCN(C(=O)C2CCCCC2)CC1	i	-5%	i	20µM*	4%
O=C(c1ccco1)N1N=C(c2ccccc2O)CC1c1cccs1 (configuration not stated)	i	.	i	35µM*	15%
CCOc1ccccc1NC(=O)Cn1ncc2c(=O)oc3ccc(C)cc3c21	i	.	i	22%	.
CC1(C)CC(=O)N(CC(=O)N2CCN(c3cccc(Cl)c3Cl)CC2)c2ccccc2S1(=O)=O	i	.	.	.	.
CC(=O)c1sc(Nc2ccc3c(c2)OCO3)nc1C	i	.	i	13µM*	30%
CCOC(=O)c1cnc2c(OC)cccc2c1N1CCN(c2ccccc2F)CC1	i	.	i	11µM*	.
CCC(c1nnnn1-c1ccc2c(c1)OCCO2)N1CCN(C)CC1 (configuration not stated)	i	.	i	23%	?
CCNC(=O)C1=C(O)c2sccc2N(C)S1(=O)=O	i	0%	i	8.9µM*	6%
O=C(Nc1ccc2ccccc2c1)c1ccc(Br)o1	i	-2%	i	20µM*	-4%
Cc1nc(Br)c(Br)n1Cc1ccccc1	i	.	i	11µM*	4%
Cc1cccc(CC(=O)N2CC(=O)Nc3ccc(Br)cc3C2c2ccc(F)cc2)c1 (configuration not stated)	i	.	i	17%	.
CC(=O)c1ccc(NC(=O)Cn2c(-n3nc(C)cc3C)nc(C)c(C)c2=O)cc1	i	.	i	27%	.
CC(C)N1CCC1(C)C(=O)Nc1cc(-c2ccccc2)nn1C (configuration not stated)	i	.	i	24%	-2%
COc1ccc2nc(Cl)cc(Cl)c2c1	i	1%	i	8%	-7%
CCOc1ccc(OCC)c(NC(=O)c2cnc3c(-c4ccccc4)c(C)nn3c2C)c1	i	.	i	20%	.
CN(Cc1ccccc1)c1nc(-c2cccc([N+](=O)[O-])c2)nc2ccccc12	i	-5%	i	14µM*	-11%
COc1cc(C(=O)NCCC(=O)NCc2cccs2)cc(OC)c1OC	i	.	i	5%	-4%
CCOc1ccccc1/C=N/OCC(=O)NCc1ccc(F)cc1	i	8%	i	22µM*	2%
CCCCNC(=O)N1CCC(c2nc3ccc(Cl)cc3[nH]2)CC1	i	.	.	.	.
Cc1cc(C)nc(Sc2ncnc3sc4c(c23)CCC4)n1	i	-5%	i	20µM*	0%
Cc1ccccc1NC(=S)N(Cc1ccccn1)Cc1ccccc1Cl	i	-5%	13µM*	?	4%
CCCCc1cc(=O)oc2cc(C)c3c(C(C)(C)C)coc3c12	i	.	i	6%	.
CCOC(=O)Cc1c(-c2cccc(Br)c2)nc2c3ccccc3ccn12	i	.	i	22µM*	8%
CN1CCCC(C)(C(=O)Nc2cccc(Oc3ccccc3)c2)C1 (configuration not stated)	i	.	i	7%	-5%
SMILES	FUS suppressor	PTAP TSG101 blk	Abeta yeast res	TDP43 rescue	aSyn yeast inh
Fc1cccc(C[n+]2csc3ccccc32)c1	.	-2%	i	3.5µM*	-18%
COc1ccc(-c2nc3scc(CCNS(=O)(=O)c4cccs4)n3n2)cc1	i	.	i	25µM*	.
CC(=O)Nc1ccc(-c2csc(Nc3cc(C)ccn3)n2)cc1	i	-3%	i	16µM*	-23%
CC(=O)O[C@H]1C[C@@]2(C)[C@@H](C[C@@H](O)[C@H]3[C@@]4(C)CC[C@@H](O)[C@@H](C)[C@@H]4CC[C@@]32C)/C1=C(\CCC=C(C)C)C(=O)O	?	-3%	i	25%	3%
Cc1ccc(-n2ncc3c(Nc4cccc(C)c4C)ncnc32)cc1	i	.	i	6%	.
CCOC(=O)CSc1nnc(CCCCCN2C(=O)c3cccc4cccc(c34)C2=O)o1	i	-3%	i	3%	-1%
CCN(CC)C(=S)Nc1ccc(OC)cc1	.	0%	i	13%	0%
CC(C)c1nnc2n1N=C(c1ccc(Cl)cc1)CS2	i	-5%	i	20µM*	0%
COC(=O)C[C@@H]1CC[C@H]2[C@@H](COc3ccc(NS(=O)(=O)c4ccccc4F)cc3C(=O)N2C)O1	i	.	.	.	.
O=C1CCC[C@H]2C[C@H](NCc3cccc(F)c3)CC[C@]23CCCN13	i	.	.	.	.
Cc1ccc(-n2c(C)cc(C(=O)CSc3nnnn3C)c2C)cc1	i	-7%	i	32µM*	0%
COC(=O)[C@]12C[C@H](CC(=O)N3CCN(C(=O)C4CC4)CC3)C(=O)N(Cc3ccc(Cl)cc3Cl)C1=C[C@H](C1CCCC1)O[C@@H]2C	32µM*	.	.	.	.
CC(=O)NC(C)(c1ccccc1)c1nc(-c2csc3ccccc23)cs1 (configuration not stated)	?	.	i	35µM*	7%
c1ccc(CN(Cc2ccccc2)C(c2ccnc3ccccc23)c2nnnn2-c2ccc3c(c2)OCCO3)cc1 (configuration not stated)	i	.	i	21%	3%
COCc1cc(Sc2ccc(Cl)cc2)nc(C)n1	i	-4%	i	11µM*	-6%
CCOc1cc(-c2cc(-c3ccc(N)cc3)nc(N)c2C#N)ccc1O	i	-3%	i	16µM*	-24%
CCCS(=O)(=O)N1CC(=O)N(c2ccc(Cl)cc2C)C(C)(C(=O)NC2CCCC2)C1 (configuration not stated)	i	.	i	-8%	.
Cc1cccc(-c2csc(N)c2C(=O)OC(C)C)c1	i	-6%	i	13µM*	8%
Cc1cccc(NS(=O)(=O)c2ccc3c(c2)n(C)c(=O)n3C)c1C	i	.	i	11%	.
COc1ccc(NC(=O)c2csc3c2CCCCC3)cc1	i	.	i	23%	.
Clc1cccc(-c2cc3nc(NCCOc4ccccc4)ccn3n2)c1	i	.	i	-28%	1%

Screening data as filed in PubChem.
